From PubChem BioAssay (NCI)
About 79,000 compounds went through this panel and 15% of them were active in at least one assay; those are over-represented in the sample as a whole. Values without a mark were called inactive. Activity calls are given as the source filed them. Rule as the data show it: active = growth inhibition above about 70%; inactive = the rest.

test: NCI Yeast Anticancer Drug Screen. Data for the cln2 rad14 strain (AID 165);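 also: 0% = growth equal to vehicle treated cultures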; details: S. cerevisiae cln2 rad14 strain, at 5.0 µM (retest, dose inferred, filed as 0.5), stronger effect = higher value
How it was run: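 Compounds are applied to the cln2 rad14 yeast strain, and growth is then compared with that of vehicle-treated cultures to give inhibition.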

Compound | growth inhibition
CCCCCCCCCCCCCCCBr | -5%
CCCCCCCCCCCC(=O)OCC(C)C | 20%
O[Si](O)(c1ccccc1)c1ccccc1 | 0%
O=C(c1ccccc1)C(C(=O)c1ccccc1)c1ccc2ccccc2n1 | -2%
O=C1C=CC(=O)N1c1ccccc1[N+](=O)[O-] | 90% (active)
CCCCCCCCCCCC(O)=C1C(=O)CC(O)CC1=O (centres undefined) | 40%
OCCc1cccc2ccc3ccccc3c12 | -1%
O=C1C(=O)C(Cl)=C(Cl)C(Cl)=C1Cl | -12%
O=C1C=CC2C(=O)c3ccccc3C(=O)C2=C1 (centres undefined) | 5%
O=C(N(c1ccc(Cl)cc1)c1ccc(Cl)cc1)C(Cl)(Cl)Cl | 14%
COc1cccc2c1S(=O)(=O)C(c1ccccc1)=CC2=O | 12%
COc1cc(-c2nn3c(=O)n(-c4ccc(Cl)cc4)c(=O)nc3s2)cc(OC)c1OC | 7%
O=[N+]([O-])C1(CO)COC(CCc2ccccc2)OC1 (centres undefined) | 2%
COc1ccc(C(=O)CCc2c[nH]c3ccccc23)c(O)c1 | 22%
CC/C(=C(\CC)c1ccc(OCCN2CCOCC2)cc1)c1ccc(OCCN2CCOCC2)cc1 | 62%
CCCCCCCCCCCN1C(=O)c2ccccc2S1(=O)=O | -14%
CCCCCCCCCCCC(=O)NN | -3%
CCN1CCC(O)(/C=C/c2ccccc2)C(C(=O)/C=C/c2ccccc2)C1 (centres undefined) | 13%
NC(=S)NNCCC(=O)Nc1ccccc1C(F)(F)F | -3%
